HP1b chromo inh = HTS for Inhibitors of HP1-beta Chromodomain Interactions with Methylated Histone Tails. Chromobox protein homolog 1 (Homo sapiens), P83916. AlphaScreen HP1-beta / biotin-H3K9me3 peptide binding. Potency, µM (series often up to 114 µM), inactives show top-dose activity change, negative = inhibition, hits mostly inhibitors. 390,000 compounds, 0.56% hits. AID 540317, 2011; further: potency means the concentration at half of the fitted maximal effect; nearly all actives have a fitted effect of over 70% in size
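AlphaScreen: HP1-beta (50 nM) preformed 30 min with biotin-H3(1-18)K9me3 peptide (50 nM) in PBS pH 7.4, 0.01% Tween-20. Compound added for 30 min at RT, then streptavidin donor/nickel chelate acceptor beads (10 ug/mL) for 30 min.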
PLK1 PBD inh = qHTS for Inhibitors of PLK1-PDB (polo-like kinase 1 - polo-box domain): Primary Screen. Plk1 PBD binding of FITC phosphopeptide, fluorescence polarization. Potency, µM, for the others: max response, negative = inhibition, hits mostly inhibitors. 360,000 compounds, 2.8% hits. Serine/threonine-protein kinase PLK1 (Homo sapiens), P53350; further: potency means the concentration at half of the fitted maximal effect; series mostly up to about 57 µM; on the % scale 0 is the no-effect control and ±100 the full control effect; nearly all actives have a fitted effect of over 65% in size
Target sequence (P53350 whole entry, looked up, the tested form may be a part): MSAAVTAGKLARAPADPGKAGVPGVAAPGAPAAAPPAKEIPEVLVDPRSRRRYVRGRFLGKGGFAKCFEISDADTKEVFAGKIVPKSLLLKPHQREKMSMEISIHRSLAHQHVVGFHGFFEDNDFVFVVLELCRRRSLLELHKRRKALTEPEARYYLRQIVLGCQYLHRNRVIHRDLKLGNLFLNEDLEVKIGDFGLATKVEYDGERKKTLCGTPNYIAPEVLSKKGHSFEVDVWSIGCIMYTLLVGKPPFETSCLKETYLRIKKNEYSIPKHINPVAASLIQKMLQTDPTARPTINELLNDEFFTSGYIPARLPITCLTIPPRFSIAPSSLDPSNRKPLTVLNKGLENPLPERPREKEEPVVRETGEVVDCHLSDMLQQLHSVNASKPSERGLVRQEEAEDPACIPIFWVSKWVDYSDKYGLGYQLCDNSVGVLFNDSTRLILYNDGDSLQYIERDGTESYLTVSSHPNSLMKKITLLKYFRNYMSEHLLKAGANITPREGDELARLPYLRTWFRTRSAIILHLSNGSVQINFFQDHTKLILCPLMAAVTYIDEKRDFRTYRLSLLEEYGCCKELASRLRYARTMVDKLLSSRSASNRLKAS
PI5P4K alpha inh = qHTS for Inhibitors of phosphatidylinositol 5-phosphate 4-kinase (PI5P4K) | Phosphatidylinositol 5-phosphate 4-kinase type-2 alpha (Homo sapiens), P48426 | PI5P4Kalpha enzyme, ADP-Glo luminescence, 60 min; hits give low values | max response, % | 330,000 compounds, 1.2% hits | AID 652105, 2013; active means max response of -50% or lower; inconclusive means between -30% and -50%; inactive means -30% or higher; further: value at the top dose of about 77 µM; on the % scale 0 is the no-effect control and ±100 the full control effect
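Controls without substrate or without enzyme flank wells where PI5P4Kalpha converts substrate using 5 microM ATP (final). Incubation lasts 60 minutes at room temperature; ADP formed is read by ADP-Glo luminescence.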
KAT2A inh = qHTS Assay for Inhibitors of GCN5L2; Histone acetyltransferase KAT2A (Homo sapiens), Q92830; GCN5L2 HAT assay, ThioGlo1 CoA-SH fluorescence; Potency, µM (titrated, usually from 58.9 µM), inactives show at the top dose activity change, negative = inhibition, hits mostly inhibitors; 390,000 compounds, 0.21% hits; further: potency means the concentration at half of the fitted maximal effect; on the % scale 0 is the no-effect control and ±100 the full control effect
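Fluorescence readout, Ex340nm/Em540nm: ThioGlo1 (50uM final) reacts with free CoA thiol released as 20nM GCN5L2 acetylates H3(1-25) peptide (75uM) using acetyl-CoA (70uM). Compound and enzyme sat 15 min beforehand; 20 min room-temperature reaction.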
JMJD2A Tudor = qHTS Assay for Inhibitors of JMJD2A-Tudor Domain; Lysine-specific demethylase 4A (Homo sapiens), O75164; AlphaScreen JMJD2A-Tudor / H3K4me3 peptide binding; Potency, µM (highest dose often 114 µM), without a hit: top-dose activity change, negative = inhibition, most hits filed as inhibitors; 390,000 compounds, 4.4% hits; further: potency means the concentration at half of the fitted maximal effect; on the % scale 0 is the no-effect control and ±100 the full control effect; nearly all actives have a fitted effect of over 50% in size
BAZ2B block = qHTS Assay for Inhibitors of BAZ2B | Bromodomain adjacent to zinc finger domain protein 2B (Homo sapiens), Q9UIF8 | AlphaScreen BAZ2B-H3K14Ac peptide displacement | Potency, µM (highest dose often 114 µM), inactives show at the highest dose activity change, negative = inhibition, hits mostly inhibitors | 360,000 compounds, 4.4% hits; further: potency means the concentration at half of the fitted maximal effect; on the % scale 0 is the no-effect control and ±100 the full control effect; nearly all actives have a fitted effect of over 60% in size
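BAZ2B (50 nM) with biotin-H3(5-23)K14Ac peptide (50 nM) in PBS pH 7.4, 0.01% Tween-20, preformed 30 min, then compound 30 min at room temperature; top concentration 110uM. AlphaScreen streptavidin donor/nickel chelate acceptor beads (10 ug/mL final), 20 min dark, signal read.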
An asterisk follows results filed as active; [ ] = another dose, or the depositor's remark. Rows were chosen to be rich in hits. Some 7% of all compounds tested hit in one or more screens of this group. Unless noted, the call rests on the fitted dose curve; in most records, active means well fitted curve in the direction sought with a large enough effect; inconclusive means small, poorly fitted or top-dose-only effect, or another doubt; inactive means no such curve, though single readings can be large; an effect the other way counts as inactive or inconclusive.

Results for Cc1ccc2c(c1)c1c(n2CC(O)Cn2ccnc2C)C(=O)CCC1 (centres undefined) ?
HP1b chromo inh: 10%; PLK1 PBD inh: -7%; PI5P4K alpha inh: 9; KAT2A inh: -5%; JMJD2A Tudor: -24%; BAZ2B block: -8%

What do the screens show for `Cc1ccc(NC(=O)C(NCc2ccccn2)c2ccccc2)cc1` (centres undefined)?
HP1b chromo inh: 23%; PLK1 PBD inh: 4%; PI5P4K alpha inh: 1; KAT2A inh: -11%; JMJD2A Tudor: -19%; BAZ2B block: -18%

What do the screens show for `FC(F)(F)c1ccccc1NC(=S)NN=C1CCCCCC1`?
HP1b chromo inh: -16%; PLK1 PBD inh: 0%; PI5P4K alpha inh: -14; KAT2A inh: -5%; JMJD2A Tudor: 50µM*; BAZ2B block: 50µM*

Results for Cc1cc(OC(=O)c2ccco2)c(Sc2ccccc2[N+](=O)[O-])c(=O)o1 ?
HP1b chromo inh: -7%; PLK1 PBD inh: 5.3µM*; PI5P4K alpha inh: 1; KAT2A inh: -14%; JMJD2A Tudor: inconclusive; BAZ2B block: inconclusive

What do the screens show for `OCCN1CCN(CC(O)COc2ccc3ccccc3c2)CC1` (centres undefined)?
HP1b chromo inh: 25%; PLK1 PBD inh: -17%; PI5P4K alpha inh: 6; KAT2A inh: -9%; JMJD2A Tudor: -33%; BAZ2B block: 3%

Results for O=C(CCC1CCN(C(=O)C2CC=CCC2)CC1)Nc1ccccc1 (centres undefined) ?
PLK1 PBD inh: -7%; PI5P4K alpha inh: -6

Results for O=S1(=O)N=C(Oc2ccc(Br)cc2)c2ccccc21 ?
JMJD2A Tudor: -30%

What do the screens show for `CC(C)C1C(=O)Nc2ccc(S(=O)(=O)NCCc3ccc(Cl)cc3)cc21` (centres undefined)?
HP1b chromo inh: 7%; KAT2A inh: 19%; JMJD2A Tudor: -18%; BAZ2B block: 7%[57.1 µM]

Results for O=C(c1ccccc1)c1ccccn1 ?
HP1b chromo inh: 30%; PLK1 PBD inh: -1%; PI5P4K alpha inh: 4; KAT2A inh: -4%; JMJD2A Tudor: -6%; BAZ2B block: -1%

Results for CO[C@H]1CN(C)C(=O)c2ccc(NC(=O)C3CCC3)cc2OC[C@H](C)N(CC2CCCCC2)C[C@@H]1C ?
PLK1 PBD inh: -2%; PI5P4K alpha inh: 5

What do the screens show for `Cc1cccn2c(=O)cc(CSc3nnc(NC(=O)COc4ccccc4)s3)nc12`?
HP1b chromo inh: 36%[57 µM]; KAT2A inh: inconclusive; JMJD2A Tudor: 56µM*; BAZ2B block: 28µM*

How did COc1ccc(Cn2c(-c3ccc(OC)cc3)n[nH]c2=S)cc1 do in these assays?
HP1b chromo inh: 5%[57 µM]; PLK1 PBD inh: inconclusive; PI5P4K alpha inh: -26; KAT2A inh: -2%; JMJD2A Tudor: inconclusive; BAZ2B block: -24%

How did Cc1[nH]c2ccccc2c1/C=N/Nc1ccccn1 do in these assays?
KAT2A inh: -12%; BAZ2B block: 35µM*

How did C=CCn1c(=O)c2ccccc2n2c(=S)[nH]nc12 do in these assays?
HP1b chromo inh: -19%; PLK1 PBD inh: -6%; PI5P4K alpha inh: -13; KAT2A inh: 4%; JMJD2A Tudor: 7.9µM*; BAZ2B block: -10%

Results for CCN(CC)S(=O)(=O)c1ccc(NCc2ccccn2)nc1 ?
HP1b chromo inh: 13%; PLK1 PBD inh: -1%; PI5P4K alpha inh: 3; KAT2A inh: -1%; JMJD2A Tudor: 71µM*; BAZ2B block: inconclusive

What do the screens show for `CCOc1ccc(-c2nnc(SCc3nc4ccccc4[nH]3)n2N)cc1`?
HP1b chromo inh: 43%; PLK1 PBD inh: 2%; PI5P4K alpha inh: -1; KAT2A inh: 7%; JMJD2A Tudor: 89µM*; BAZ2B block: inconclusive

Results for O=C(NC1CCCCCCC1)c1ccccc1O ?
HP1b chromo inh: 17%; PLK1 PBD inh: 21µM*; PI5P4K alpha inh: -3; KAT2A inh: -11%; JMJD2A Tudor: -1%[11.4 µM]; BAZ2B block: 2%

Results for C=C/C(C)=C/C[C@H]1C(=C)CCC2[C@](C)(C(=O)O)CCC[C@@]21C (some centres undefined) ?
HP1b chromo inh: 34%; PLK1 PBD inh: 19µM*; PI5P4K alpha inh: 5; KAT2A inh: -22%; JMJD2A Tudor: inconclusive; BAZ2B block: inconclusive

Results for COc1ccc(CCNC(=O)CNCCc2ccc(F)cc2)cc1 ?
HP1b chromo inh: -19%; PLK1 PBD inh: -17%; PI5P4K alpha inh: 0; KAT2A inh: 27%; JMJD2A Tudor: 22µM*; BAZ2B block: 79µM*

What do the screens show for `COc1ccc(C(=O)O)cc1NC(=S)NC(=O)/C=C/c1ccc(C(C)C)cc1`?
HP1b chromo inh: 6%; PLK1 PBD inh: inconclusive; PI5P4K alpha inh: -9; KAT2A inh: -11%; JMJD2A Tudor: 79µM*; BAZ2B block: 50µM*

How did COC(=O)c1ccc(OCC2c3cc(OC)c(OC)cc3CCN2C(=O)c2ccccc2F)cc1 (centres undefined) do in these assays?
HP1b chromo inh: 21%; KAT2A inh: -4%; JMJD2A Tudor: -28%; BAZ2B block: -27%
